# Compound activity deposited in PubChem BioAssay by National Center for Advancing Translational Sciences (NCATS).
# An excerpt weighted towards active compounds, which were near 7.3% of everything screened.
# KinaseGlo FLuc – Kinase-Glo luciferase inhibition (counter-screen); Q27757; Kinase-Glo luciferase, ATP luminescence, 8 min; Potency, µM (titrated, usually from 38.3 µM), for inactives: top-dose activity change, negative = inhibition, usual class: inhibitors; 200,000 tested, 0.28% active; note: % is set by controls: 0 for no effect and ±100 for the full control effect; nearly all actives have a fitted effect of over 60% in size
#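 Light output from Kinase-Glo luciferase with luciferin and 10 uM ATP in 50 mM imidazole pH 7.2, KCl, MgCl2, Tween 20, BSA; compound pin-delivered, 8-min ambient incubation, then luminescence read.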
# FLuc counter – firefly luciferase modulation, counter-screen for miR-21 project. Potency, µM (series often up to 57.5 µM), inactives show top-dose activity change, negative = inhibition, actives largely listed as inhibitors. AID 588342. P08659. purified FLuc, Km substrates, luminescence inhibition. 360,000 tested, 6.9% active;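 note: plate controls were vehicle for no effect and reference inhibitor for full effect; nearly all actives have a fitted effect of over 55% in size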
# Target sequence (P08659 whole entry, looked up): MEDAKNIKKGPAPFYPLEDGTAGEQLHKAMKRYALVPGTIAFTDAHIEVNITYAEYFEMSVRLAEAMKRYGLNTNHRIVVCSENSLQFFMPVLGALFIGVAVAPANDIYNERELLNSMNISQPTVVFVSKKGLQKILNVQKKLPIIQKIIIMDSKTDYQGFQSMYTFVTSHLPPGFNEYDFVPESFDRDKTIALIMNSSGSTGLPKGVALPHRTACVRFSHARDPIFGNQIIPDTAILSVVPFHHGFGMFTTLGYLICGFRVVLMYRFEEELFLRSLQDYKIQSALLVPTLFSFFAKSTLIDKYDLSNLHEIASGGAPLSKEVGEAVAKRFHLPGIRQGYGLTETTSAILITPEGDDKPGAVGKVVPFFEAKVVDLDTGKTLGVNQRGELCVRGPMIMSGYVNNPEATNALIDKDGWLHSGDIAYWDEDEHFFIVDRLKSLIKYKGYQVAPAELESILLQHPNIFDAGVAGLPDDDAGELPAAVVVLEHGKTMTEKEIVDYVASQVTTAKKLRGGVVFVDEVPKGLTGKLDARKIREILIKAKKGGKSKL
#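 Biochemical qHTS of compounds, final roughly 60 µM downward over six points, against 10 nM purified firefly luciferase using Km concentrations of substrates (10 uM D-luciferin, 10 uM ATP) in Tris acetate pH 7.5 buffer; luminescence output.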
# ELG1 genotox – induces genotoxicity in HEK293T cells with luciferase-tagged ELG1. HEK293T ELG1-luciferase reporter, luminescence, 16 h. Potency, µM (titrated, usually from 46 µM), inactives show top-dose activity change, positive = activation, most hits filed as activators. 330,000 tested, 1.3% active. AID 504466; note: % of control where 0% means no effect; nearly all actives have a fitted effect of over 60% in size
#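 Cells (2,000/well) expressing the ELG1-luciferase fusion are dosed by pin tool and kept 16 hr at 37 °C, 5% CO2. Signal comes from ONE-Glo luciferase reagent after 30 min at room temperature.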
# Rab9 prom act – activators of Rab9 promoter; Potency, µM (titrated, usually from 9.22 µM), inactives show at the top dose activation, negative = inhibition, actives largely listed as activators; 320,000 tested, 2.8% active; Huh7 Rab9 promoter-luciferase reporter, luminescence, 24 h; note: % of control where 0% means no effect; nearly all actives have a fitted effect of over 60% in size
#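 Cell-based reporter: Huh7 stable for Rab9 promoter-driven luciferase, plated in reduced-serum medium with 10% FBS at 1500 cells/well, compound-treated 24 h at 37 °C, luminescence read after 10 min reagent.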
# NPC1 prom act – activators of NPC1 promoter | Huh7 NPC1 promoter luciferase reporter, 24 h | Potency, µM (highest dose often 9.22 µM), for inactives: at the highest dose activation, hits mostly activators | 320,000 tested, 2.4% active | AID 485313; note: % of control where 0% means no effect; nearly all actives have a fitted effect of over 60% in size
#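 Huh7 cells stably carrying NPC1 promoter–luciferase, plated in Opti-MEM with 10% FBS for 2 h, were exposed to compound in DMSO for 24 h at 37 °C; luciferase reagent was added for 10 min and luminescence read.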
# SMN2 splice up – enhancers of SMN2 splice variant expression | HEK293 SMN2-luciferase splicing reporter, luminescence, 30-36 h | Potency, µM (top dose mostly 46.1 µM), for the others: at the top dose activity change, positive = activation, hits mostly activators | 210,000 tested, 2.8% active; note: % of control where 0% means no effect; nearly all actives have a fitted effect of over 55% in size
#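 qHTS luciferase splicing reporter: luminescence rises when SMN2 exon 7 is included in transfected HEK293 cells. Compound exposure lasted 30-36 h at 37C, with 4.5 mM final sodium butyrate as control, followed by a ONE-Glo read.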
# * = called active by the depositor; ? = inconclusive; . = no result shown. Calls come from the whole dose curve; as a rule, active = well fitted curve in the direction sought with a large enough effect; inconclusive = small, poorly fitted or top-dose-only effect, or another doubt; inactive = no such curve, though single readings can be large; an effect the other way counts as inactive or inconclusive. Potency is the fitted concentration of half-maximal effect.
SMILES,KinaseGlo FLuc,FLuc counter,ELG1 genotox,Rab9 prom act,NPC1 prom act,SMN2 splice up
COc1ccc(OCC(=O)OC(C)CN2CCOCC2)cc1 (stereo not drawn),-1%,2%,2%,-3%,-2%,2.8µM*
COc1cc(OC)cc(-c2cc3ccc(OC)cc3cn2)c1,.,0.27µM*,?,?,?,.
Cc1ccc(CN2CCCn3nc(C(=O)NCc4ccc(N(C)C)cc4)cc3C2=O)cc1,.,-1%,.,.,.,.
Cc1cc(N2Cc3ccccc3C2)ccc1C=O,.,6.7µM*,5.8µM*,0.32µM*,?,.
COc1cccc(Nc2nc(CC(C)=O)ns2)c1,-1%,?,?,27%,?,17%
COc1ccc(C2c3[nH]c4ccccc4c3CCN2Cc2ccoc2)c(F)c1 (stereo not drawn),4%,1%,-3%,-14%,5%,.
CCCCCC(=O)Nc1cccc(C2=NOC3(C2)C[C@H](C(N)=O)N(C(=O)COc2ccc(Cl)cc2)C3)c1 (stereo partly drawn),.,-16%,-15%,-6%,-9%,.
Cc1cccc(NS(=O)(=O)c2ccc(Cl)c(C(=O)Nc3ccccc3C)c2)c1,.,?,.,.,.,-19%
O=C(NCc1ccc2c(c1)OCO2)c1ccccn1,-3%,-13%,13%,17%,13%,13%
O=c1[nH]ncc(N/N=C\c2cccs2)c1Cl,-2%,-3%,21µM*,-2%,-5%,?
CCC(=O)Nc1cccc(-c2cn3ccsc3n2)c1,-3%,17µM*,6%,-4%,14%,24%
O=C(CSc1nnc(NC2CCCCC2)s1)Nc1ccc(N2CCOCC2)cc1,-11%,13µM*,10%,14%,17%,-13%
Cc1ccccc1CN1CCC(n2nccc2NC(=O)c2ccc3c(c2)OCO3)CC1,.,19µM*,?,21%,?,.
CC(C)(C)c1ccc(C(=O)Nc2ccc(CC(=O)O)cc2)o1,-3%,4.3µM*,-7%,-19%,-15%,-28%
O=C(/C=C/c1ccc2c(c1)OCO2)c1ccccc1,-9%,.,.,.,.,1%
O=C(COc1cccc(Cl)c1Cl)Nc1ccc2c(c1)CCC2,-1%,-1%,-3%,12%,-1%,-7%
COCC(C)N=C1SCCN1Cc1ccccc1 (stereo not drawn),.,2%,0%,-3%,1%,.
CCn1c(CNC(=O)COc2ccc(C(C)C)cc2)nnc1SCC(=O)NC1CCCCC1C (stereo not drawn),-1%,-21%,-5%,-5%,-4%,-39%
CCCCCCCCCCCCC/C=C/[C@@H](O)[C@H](CO)NC(=O)CCCCCCCCCCCCCCC,0%,.,.,.,.,5%
O=C(NCCc1ccccc1)c1ccc2c(c1)N(Cc1ccccc1Cl)C(=O)c1ccccc1S2,.,2%,.,.,.,.
COc1ccc(/C=C/C(=O)Nc2cc(-c3nc4ccccc4o3)ccc2OC)cc1,.,?,.,.,.,-8%
CCc1ccc2oc(C(=O)NCCc3ccc(OC)c(OC)c3)cc(=O)c2c1,.,0%,.,.,.,-55%
CCN(CC)CCOc1c(Br)ccc2c1sc1nc3n(c(=O)c12)CCC3,-1%,-2%,?,-3%,-1%,-29%
O=C(NNC(=O)c1cc2ccccc2o1)c1ccc(F)cc1,.,17µM*,11%,1%,0%,.
CCC(=O)NCCc1nc2cc(NC(=O)c3cccc(Br)c3)ccc2n1C,.,21µM*,.,.,.,.
CCOC(=O)C1CCCN(c2ncnc3c2cnn3-c2ccc(Cl)cc2)C1 (stereo not drawn),2%,12µM*,6%,?,?,27%
O=C(CN1CCCC1)Nc1ccccc1Cl,5%,4%,3%,3%,-2%,-8%
O=C(Nc1ccc(C(F)(F)F)cc1)c1ccc2nc[nH]c2c1,1%,?,-3%,19%,18%,-1%
CCCCSc1ccc2nc(-c3ccc(C#N)cc3)cn2c1,6%,4.8µM*,4%,?,?,?
CCC(c1nnc(SCc2nc3ccccc3s2)n1Cc1ccccc1)N(C)C (stereo not drawn),-5%,17µM*,?,13%,0%,-14%
